# Results as given in PubChem BioAssay AID2284064 (EPA ToxCast).
# Calls of active or inactive are those of the source. How the source made its calls: active means hit-call score of the fitted dose curve at least 0.9, where 1 is the maximum; inactive means score below 0.9.
# Molecular target: human CDK2/CyclinA CMGC Kinase, CDK2 (gene 1017) (UniProt P24941)
# Assay: ERF_FR_ENZ_hCDK2: Eurofins (ERF) Enzymatic Radiometric [Km ATP] KinaseProfiler LeadHunter Assay for human CDK2/CyclinA CMGC Kinase
# Procedure: ERF_FR_ENZ_hCDK2 is a biochemical, single-readout assay that uses extracted gene-proteins in a cell-free assay. Measurements were taken 0.5 hour after chemical dosing in a 96-well plate. See CDK2 /CyclinA Human CMGC Kinase Enzymatic LANCE Assay [Km ATP], Cerep.ERF_FR_ENZ_hCDK2 is an assay component calculated from the ERF_FR_ENZ_hCDK2 assay. It is designed to measure enzyme activity using a type of enzyme reporter as detected by fluorescence intensity with LANCE technology.Data from the assay component ERF_FR_ENZ_hCDK2 was analyzed at the assay endpoint, ERF_FR_ENZ_hCDK2, in the positive analysis fitting direction relative to DMSO as the negative control and baseline of activity. Using a type of enzyme reporter, loss-of-signal activity can be used to understand changes in enzymatic activity as they relate to gene CDK2. To generalize the intended target to other relatable targets, this assay endpoint is annotated to the kinase intended target family, where the subfamily is serine/threonine kinase.
# CDK2/cyclinA (h) is incubated with 8 mM MOPS pH 7.0, 0.2 mM EDTA, 0.1 mg/mL histone H1, 10 mM MgAcetate and [gamma-33P]-ATP (specific activity and concentration as required). The reaction is initiated by the addition of the Mg/ATP mix. After incubation for 40 minutes at room temperature, the reaction is stopped by the addition of phosphoric acid to a concentration of 0.5%. […]
row,SMILES,outcome
1,O=C(/C=C/c1ccc(O)cc1)CC(=O)/C=C/c1ccc(O)cc1,inactive
2,COc1cc(CCC(=O)CC(=O)CCc2ccc(O)c(OC)c2)ccc1O,inactive
